Records with an inconclusive call do not appear. Calls of active or inactive are those of the source. The calls were made as follows: active = hit-call score of the fitted dose curve at least 0.9, where 1 is the maximum; inconclusive = response in the unintended direction; inactive = score below 0.9.
Tests used:
[1] = biological target: bovine Estrogen Receptor (ER), ESR1 (gene 407238) (UniProt P49884); experiment: NVS_NR_bER: NovaScreen (NVS) Nuclear Receptor Binding Assay for bovine Estrogen Receptor (ER) (AID 2283345);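 also: actives lower the bound radioligand count which means they displace the ER ligand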
How it was run: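 Cell-free radioligand binding with bovine uterine membrane extracts, read 18 hours after dosing by scintillation counting. Loss of signal versus DMSO baseline indicates displacement. Primary screen run in duplicate at 25 uM, actives followed in concentration series.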

[2] = biological target: Estrogen receptor (Homo sapiens) (UniProt P03372); experiment: NVS_NR_hER: NovaScreen (NVS) Nuclear Receptor Binding Assay for human Estrogen Receptor (ER) (AID 2283348)
How it was run: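 Cell-free MCF7-derived ER preparation, specific radioligand displaced by test compound, read by scintillation counting 18 h post-dosing. Duplicate single-point 25 uM screen, then concentration-response confirmation; DMSO baseline.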

[3] = biological target: Glucocorticoid receptor (Homo sapiens) (UniProt P04150); experiment: NVS_NR_hGR: NovaScreen (NVS) Nuclear Receptor Binding Assay for human Glucocorticoid Receptor (GR) (AID 2283363);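 as to AC50: activity is loss of specific radioligand binding signal relative to DMSO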
How it was run: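 Compounds first tested in duplicate at 25 uM, actives followed up in concentration series. Binding to extracted GR protein measured as competitive radioligand displacement, filter scintillation read 16 h post-dosing, normalised to DMSO.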

[4] = biological target: Estrogen receptor (Homo sapiens) (UniProt P03372); experiment: OT_ER_ERaERa_1440: Odyssey Thera (OT) 24-hour HEK293T Protein-Complementation Assay for Estrogen Receptor-alpha/-alpha Homodimer (AID 2283349);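 also: hits raise fluorescence above DMSO for agonists and antagonists alike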
How it was run: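 HEK293T, stable ERα LBD (aa 310-547) homodimer PCA; 24 h compound exposure; mean fluorescence intensity (nuclear for agonists, nuclear plus cytoplasmic for antagonists) vs vehicle; positive fitting direction, DMSO baseline.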

[5] = biological target: Estrogen receptor (Homo sapiens) (UniProt P03372); experiment: OT_ER_ERaERa_0480: Odyssey Thera (OT) 8-hour HEK293T Protein-Complementation Assay for Estrogen Receptor-alpha/-alpha Homodimer (AID 2283351);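 also: rise in fluorescence from reassembled reporter fragments on ERα LBD homodimer in nucleus or whole cell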
How it was run: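 Read-out: fluorescence intensity rise relative to DMSO, nuclear for agonists, nuclear plus cytoplasmic for antagonists. Construct is the ERα LBD (aa 310-547) homodimer fragment-complementation pair, stably expressed in HEK293T; exposure 8 h.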

[6] = biological target: T1, Estrogen receptor (Homo sapiens) + Estrogen receptor beta (Homo sapiens) (UniProt P03372+Q92731); experiment: OT_ER_ERaERb_0480: Odyssey Thera (OT) 8-hour HEK293T Protein-Complementation Assay for Estrogen Receptor-alpha/-beta Heterodimer (AID 2283352)
How it was run: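 Fluorescence intensity readout from a protein-fragment complementation reporter in HEK293T; ER-alpha/ER-beta LBD heterodimer. Dosing 8 h. Gain-of-signal fit relative to DMSO negative control; laser scanning cytometry of whole-well cell population.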

[7] = biological target: T1, Estrogen receptor (Homo sapiens) + Estrogen receptor beta (Homo sapiens); experiment: OT_ER_ERaERb_1440: Odyssey Thera (OT) 24-hour HEK293T Protein-Complementation Assay for Estrogen Receptor-alpha/-beta Homodimer (AID 2283356);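 also: heteromer of ER alpha and ER beta binding domains; hits raise reporter fluorescence and both agonists and antagonists give an increase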
How it was run: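 Readout: mean fluorescence intensity in nucleus (agonists) or nucleus plus cytoplasm (antagonists), read by laser scanning cytometer after 24 h compound exposure of HEK293T cells carrying ERα/ERβ LBD fragment-complementation constructs; DMSO baseline.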

[8] = biological target: Estrogen receptor beta (Homo sapiens) (UniProt Q92731); experiment: OT_ER_ERbERb_0480: Odyssey Thera (OT) 8-hour HEK293T Protein-Complementation Assay for Estrogen Receptor-beta/-beta Homodimer (AID 2283357);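 also: active means signal gain over DMSO baseline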
How it was run: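 ER-beta LBD homodimer PCA stably expressed in HEK293T; 8 h compound exposure, then formaldehyde fixation and Draq5 staining. Gain in nuclear/cytoplasmic fluorescence intensity versus DMSO vehicle, read on laser scanning cytometer.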

[9] = biological target: chimpanzee Androgen Receptor (AR), AR (gene 747460) (UniProt O97775); experiment: NVS_NR_cAR: NovaScreen (NVS) Nuclear Receptor Binding Assay for chimpanzee Androgen Receptor (AR) (AID 2283346);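 also: radioligand displacement from AR measured by scintillation counting in a cell-free assay; a loss of bound radioligand signal versus DMSO counts as binding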
How it was run: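 Cell-free competition binding with insect-cell (Sf9/Sf21) extracted chimpanzee AR; scintillation signal from lysate at 72 h. Screened in duplicate at 25 uM, then concentration-response for actives; fitting relative to DMSO.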

[10] = biological target: Androgen Receptor/SRC-1 Co-activator, AR (gene 367) (UniProt P10275); experiment: OT_AR_ARSRC1_0960: Odyssey Thera (OT) 16-hour HEK293T Protein-Complementation Assay for Androgen Receptor/SRC-1 Co-activator (AID 2283353);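 also: actives raise the signal above DMSO so potency reflects increased AR and SRC-1 complex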
How it was run: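 Readout: 488 nm nuclear-to-cytoplasmic fluorescence ratio from imaging of at least 400 cells per image, 16 h post-dose. Reporter is Venus YFP complementation between AR and SRC-1 fusions, stably expressed in HEK293T; activity scored upward relative to DMSO.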

[11] = biological target: Androgen Receptor/SRC-1 Co-activator, AR (gene 367) (UniProt P10275); experiment: OT_AR_ARSRC1_0480: Odyssey Thera (OT) 8-hour HEK293T Protein-Complementation Assay for Androgen Receptor/SRC-1 Co-activator (AID 2283354);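 also: hits raise the complementation signal above DMSO so AC50 marks enhancers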
How it was run: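 Reconstituted split-Venus YFP signal from AR–SRC-1 interaction, read by imaging 8 h post-dose in stable HEK293T lines. The 488 nm nucleus-to-cytoplasm ratio (≥400 cells/image) was fitted upward against DMSO.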

[12] = biological target: human Peroxisome Proliferator-activated Receptor alpha (PPARa), PPARA (gene 5465) (UniProt Q07869); experiment: NVS_NR_hPPARa: NovaScreen (NVS) Nuclear Receptor Binding Assay for human Peroxisome Proliferator-activated Receptor alpha (PPARa) (AID 2283359);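 also: activity means loss of TR-FRET signal versus DMSO baseline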
How it was run: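 Loss of TR-FRET binding signal relative to DMSO was measured 1 h after chemical addition to extracted receptor protein. Chemicals were first tested in duplicate at 25 uM, and actives were followed up in concentration series.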

T1 sequence (P03372 whole entry, looked up, the tested form may be a part): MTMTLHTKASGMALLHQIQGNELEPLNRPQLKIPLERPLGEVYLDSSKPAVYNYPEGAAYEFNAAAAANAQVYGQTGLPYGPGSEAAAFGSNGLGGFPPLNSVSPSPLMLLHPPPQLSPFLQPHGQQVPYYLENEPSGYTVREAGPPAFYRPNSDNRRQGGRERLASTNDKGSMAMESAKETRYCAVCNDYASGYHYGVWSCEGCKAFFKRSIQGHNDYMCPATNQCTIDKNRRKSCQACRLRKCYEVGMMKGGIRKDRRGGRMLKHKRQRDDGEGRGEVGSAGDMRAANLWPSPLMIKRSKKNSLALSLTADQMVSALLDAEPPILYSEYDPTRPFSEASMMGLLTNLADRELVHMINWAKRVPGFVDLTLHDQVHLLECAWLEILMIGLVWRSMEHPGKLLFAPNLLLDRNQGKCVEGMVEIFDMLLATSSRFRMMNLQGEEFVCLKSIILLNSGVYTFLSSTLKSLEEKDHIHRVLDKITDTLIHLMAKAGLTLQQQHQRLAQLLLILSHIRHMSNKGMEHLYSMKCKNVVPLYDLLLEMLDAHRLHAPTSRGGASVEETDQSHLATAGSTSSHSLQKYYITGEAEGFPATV
T1 sequence (Q92731 whole entry, looked up, the tested form may be a part): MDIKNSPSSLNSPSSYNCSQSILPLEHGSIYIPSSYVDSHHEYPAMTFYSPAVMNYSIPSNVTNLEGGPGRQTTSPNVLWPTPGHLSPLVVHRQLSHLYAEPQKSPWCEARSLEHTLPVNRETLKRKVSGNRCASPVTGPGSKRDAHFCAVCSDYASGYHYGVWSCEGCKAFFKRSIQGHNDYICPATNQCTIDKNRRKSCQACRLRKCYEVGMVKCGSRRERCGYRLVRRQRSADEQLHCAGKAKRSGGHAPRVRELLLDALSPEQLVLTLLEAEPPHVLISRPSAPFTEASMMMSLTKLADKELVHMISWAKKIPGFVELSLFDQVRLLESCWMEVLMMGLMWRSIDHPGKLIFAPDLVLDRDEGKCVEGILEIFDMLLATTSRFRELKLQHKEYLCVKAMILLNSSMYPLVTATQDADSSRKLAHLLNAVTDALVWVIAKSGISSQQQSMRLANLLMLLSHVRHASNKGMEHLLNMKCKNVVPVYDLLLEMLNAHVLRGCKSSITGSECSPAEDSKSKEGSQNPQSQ
Chain of Estrogen receptor (Homo sapiens) (P03372 whole entry, looked up, the tested form may be a part): as the sequence (P03372 whole entry, looked up, the tested form may be a part) above
Chain of chimpanzee Androgen Receptor (AR), AR (gene 747460) (O97775 whole entry, looked up): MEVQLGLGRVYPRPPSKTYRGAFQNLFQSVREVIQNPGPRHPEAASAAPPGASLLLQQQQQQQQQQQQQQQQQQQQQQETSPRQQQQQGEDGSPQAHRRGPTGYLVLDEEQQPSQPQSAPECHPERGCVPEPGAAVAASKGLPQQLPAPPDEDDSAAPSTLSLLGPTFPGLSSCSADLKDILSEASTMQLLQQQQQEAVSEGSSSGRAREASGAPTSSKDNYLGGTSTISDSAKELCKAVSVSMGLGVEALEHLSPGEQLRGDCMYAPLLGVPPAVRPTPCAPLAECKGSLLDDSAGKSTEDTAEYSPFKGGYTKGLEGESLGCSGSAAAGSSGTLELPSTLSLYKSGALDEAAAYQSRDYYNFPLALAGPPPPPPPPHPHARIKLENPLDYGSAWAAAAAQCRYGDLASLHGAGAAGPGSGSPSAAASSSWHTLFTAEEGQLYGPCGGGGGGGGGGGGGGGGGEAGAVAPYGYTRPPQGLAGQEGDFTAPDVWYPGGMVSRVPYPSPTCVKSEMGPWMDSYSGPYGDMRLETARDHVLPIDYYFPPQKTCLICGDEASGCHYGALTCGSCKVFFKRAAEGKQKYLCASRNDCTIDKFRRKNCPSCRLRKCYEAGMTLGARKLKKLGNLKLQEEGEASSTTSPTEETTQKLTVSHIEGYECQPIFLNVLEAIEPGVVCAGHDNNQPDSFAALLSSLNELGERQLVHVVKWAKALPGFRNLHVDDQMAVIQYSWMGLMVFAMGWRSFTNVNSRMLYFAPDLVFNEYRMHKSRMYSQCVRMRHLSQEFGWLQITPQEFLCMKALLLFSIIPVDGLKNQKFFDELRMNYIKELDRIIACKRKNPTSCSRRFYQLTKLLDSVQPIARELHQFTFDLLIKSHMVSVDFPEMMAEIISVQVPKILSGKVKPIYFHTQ
Chain of Estrogen receptor beta (Homo sapiens) (Q92731 whole entry, looked up, the tested form may be a part): as the sequence (Q92731 whole entry, looked up, the tested form may be a part) above
Chain of Glucocorticoid receptor (Homo sapiens) (P04150 whole entry, looked up): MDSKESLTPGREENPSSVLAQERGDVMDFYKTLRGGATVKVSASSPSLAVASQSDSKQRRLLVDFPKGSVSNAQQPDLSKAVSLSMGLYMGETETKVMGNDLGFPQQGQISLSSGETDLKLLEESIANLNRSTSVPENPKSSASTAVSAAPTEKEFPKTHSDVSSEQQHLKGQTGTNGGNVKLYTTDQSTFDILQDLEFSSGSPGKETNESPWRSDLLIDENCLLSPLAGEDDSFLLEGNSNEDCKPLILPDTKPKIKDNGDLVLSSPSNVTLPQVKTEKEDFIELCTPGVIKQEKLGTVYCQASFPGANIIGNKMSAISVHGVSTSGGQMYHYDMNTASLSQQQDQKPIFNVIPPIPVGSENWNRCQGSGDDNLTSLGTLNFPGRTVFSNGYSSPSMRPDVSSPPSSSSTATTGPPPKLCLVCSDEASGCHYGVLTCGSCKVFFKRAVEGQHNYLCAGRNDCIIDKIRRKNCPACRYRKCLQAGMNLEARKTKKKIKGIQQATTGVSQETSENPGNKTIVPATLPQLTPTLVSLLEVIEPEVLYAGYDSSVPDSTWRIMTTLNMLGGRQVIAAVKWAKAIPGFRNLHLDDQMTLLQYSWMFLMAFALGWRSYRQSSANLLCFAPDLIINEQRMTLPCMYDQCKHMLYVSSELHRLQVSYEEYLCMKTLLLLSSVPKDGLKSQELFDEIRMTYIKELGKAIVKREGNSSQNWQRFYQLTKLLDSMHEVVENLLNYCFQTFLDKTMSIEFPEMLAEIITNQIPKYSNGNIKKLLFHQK
Chain of Androgen Receptor/SRC-1 Co-activator, AR (gene 367) (P10275 whole entry, looked up, the tested form may be a part): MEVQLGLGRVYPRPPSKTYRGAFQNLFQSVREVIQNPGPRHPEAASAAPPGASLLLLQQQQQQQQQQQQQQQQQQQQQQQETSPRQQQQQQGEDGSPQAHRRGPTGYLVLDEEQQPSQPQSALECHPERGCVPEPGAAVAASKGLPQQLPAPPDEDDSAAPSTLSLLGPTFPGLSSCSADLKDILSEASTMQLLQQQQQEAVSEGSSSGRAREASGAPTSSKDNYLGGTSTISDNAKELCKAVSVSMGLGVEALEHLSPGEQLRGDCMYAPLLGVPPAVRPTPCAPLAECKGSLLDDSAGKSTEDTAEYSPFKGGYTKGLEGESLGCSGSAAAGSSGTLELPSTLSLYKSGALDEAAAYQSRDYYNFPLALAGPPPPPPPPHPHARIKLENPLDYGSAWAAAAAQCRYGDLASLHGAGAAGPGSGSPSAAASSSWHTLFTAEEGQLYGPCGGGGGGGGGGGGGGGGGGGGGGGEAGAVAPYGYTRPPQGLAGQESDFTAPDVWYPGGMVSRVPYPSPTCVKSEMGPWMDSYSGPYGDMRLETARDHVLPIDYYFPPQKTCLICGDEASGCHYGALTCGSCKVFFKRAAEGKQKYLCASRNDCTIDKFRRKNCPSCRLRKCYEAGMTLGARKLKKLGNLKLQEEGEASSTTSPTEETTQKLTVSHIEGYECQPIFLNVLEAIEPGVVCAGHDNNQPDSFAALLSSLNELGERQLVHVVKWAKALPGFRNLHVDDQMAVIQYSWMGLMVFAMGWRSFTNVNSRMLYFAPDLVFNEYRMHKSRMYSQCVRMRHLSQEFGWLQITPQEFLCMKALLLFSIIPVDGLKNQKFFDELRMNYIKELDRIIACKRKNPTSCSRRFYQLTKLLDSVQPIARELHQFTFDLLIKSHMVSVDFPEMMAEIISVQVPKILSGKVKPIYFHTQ
Chain of bovine Estrogen Receptor (ER), ESR1 (gene 407238) (P49884 whole entry, looked up): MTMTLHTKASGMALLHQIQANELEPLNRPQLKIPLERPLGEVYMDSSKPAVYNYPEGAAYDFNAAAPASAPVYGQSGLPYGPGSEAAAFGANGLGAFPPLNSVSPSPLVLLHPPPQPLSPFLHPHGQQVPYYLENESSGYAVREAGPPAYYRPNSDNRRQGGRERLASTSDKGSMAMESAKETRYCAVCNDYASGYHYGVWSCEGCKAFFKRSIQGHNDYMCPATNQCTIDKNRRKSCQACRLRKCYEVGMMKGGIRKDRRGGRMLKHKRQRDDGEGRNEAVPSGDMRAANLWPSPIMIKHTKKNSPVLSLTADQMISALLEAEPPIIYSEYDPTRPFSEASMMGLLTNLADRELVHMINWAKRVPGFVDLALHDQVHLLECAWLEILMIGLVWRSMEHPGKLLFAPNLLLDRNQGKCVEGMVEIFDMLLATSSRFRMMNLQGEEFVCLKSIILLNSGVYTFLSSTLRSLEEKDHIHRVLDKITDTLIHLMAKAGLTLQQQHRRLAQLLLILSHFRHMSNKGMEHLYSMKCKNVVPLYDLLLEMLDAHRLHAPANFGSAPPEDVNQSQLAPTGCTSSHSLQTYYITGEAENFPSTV
Chain of human Peroxisome Proliferator-activated Receptor alpha (PPARa), PPARA (gene 5465) (Q07869 whole entry, looked up): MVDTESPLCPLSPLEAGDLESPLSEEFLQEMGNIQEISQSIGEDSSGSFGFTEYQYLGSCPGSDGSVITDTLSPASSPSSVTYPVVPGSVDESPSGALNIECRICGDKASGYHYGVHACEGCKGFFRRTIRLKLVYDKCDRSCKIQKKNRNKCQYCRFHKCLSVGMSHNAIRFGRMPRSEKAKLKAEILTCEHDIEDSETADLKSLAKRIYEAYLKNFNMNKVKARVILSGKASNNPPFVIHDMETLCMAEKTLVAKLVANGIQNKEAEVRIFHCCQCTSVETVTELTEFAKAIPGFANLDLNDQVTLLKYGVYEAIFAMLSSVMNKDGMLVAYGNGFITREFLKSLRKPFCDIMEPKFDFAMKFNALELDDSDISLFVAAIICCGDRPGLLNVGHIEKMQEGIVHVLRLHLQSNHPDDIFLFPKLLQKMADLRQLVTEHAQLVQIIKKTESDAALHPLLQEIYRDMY

O=S1(=O)CC(Cl)(Cl)C(Cl)(Cl)C1
outcome [1]: inactive | AC50 [2]: 18.5 µM (active) | AC50 [3]: 25 µM (active)

CCNC(=S)NCC
outcome [2]: inactive | outcome [4]: inactive | outcome [5]: inactive | outcome [6]: inactive | outcome [7]: inactive | outcome [8]: inactive

O=c1cc(-c2ccc(O)cc2)oc2cc(O)cc(O)c12
AC50 [9]: 12.9 µM (active)

C=CCOCC(O)CO (centres undefined)
AC50 [9]: 1.33 µM (active)

Nc1cc([N+](=O)[O-])ccc1C(=O)O
outcome [2]: inactive

CC(C)CCCC(C)(C)O
outcome [9]: inactive | outcome [4]: inactive | outcome [5]: inactive | outcome [7]: inactive

NNC(=O)OCc1ccccc1
outcome [2]: inactive

O=C(O)c1ccccc1O
outcome [4]: inactive | outcome [5]: inactive

O=C(O)c1cc2ccccc2cc1O
outcome [2]: inactive

CC(C)(C)c1cccc(O)c1
outcome [9]: inactive | outcome [2]: inactive | outcome [4]: inactive | AC50 [5]: 60.2 µM (active) | outcome [10]: inactive | outcome [11]: inactive

CCCc1ccc(O)cc1
outcome [9]: inactive | outcome [2]: inactive | outcome [4]: inactive | AC50 [5]: 63.7 µM (active) | AC50 [6]: 45.2 µM (active) | AC50 [7]: 43 µM (active) | AC50 [8]: 33.4 µM (active)

O=Cc1ccccc1O
AC50 [4]: 92 µM (active) | outcome [5]: inactive

CN(C)c1ccc(C=O)cc1
outcome [2]: inactive

CCCCCC1C(=O)CCC1CC(=O)OC (centres undefined)
AC50 [9]: 17.7 µM (active) | outcome [4]: inactive | outcome [5]: inactive

CCCCC/C=C\C=C\C(=O)OCC
AC50 [2]: 42.7 µM (active) | outcome [4]: inactive | outcome [5]: inactive | outcome [6]: inactive | outcome [7]: inactive | outcome [8]: inactive

[O-]/[N+](=N\O)c1ccccc1
outcome [9]: inactive | outcome [4]: inactive | outcome [5]: inactive | outcome [8]: inactive

CCc1cccc(O)c1
outcome [2]: inactive | outcome [4]: inactive | outcome [5]: inactive | outcome [6]: inactive | outcome [7]: inactive | outcome [8]: inactive

C1=COCCC1
outcome [4]: inactive | outcome [5]: inactive

CN1CCc2cccc3c2[C@H]1Cc1ccc(O)c(O)c1-3
AC50 [2]: 0.02 µM (active) | outcome [4]: inactive | outcome [5]: inactive | AC50 [7]: 4.59 µM (active) | outcome [8]: inactive | AC50 [12]: 0.279 µM (active) | outcome [3]: inactive
